Measured values: PubChem BioAssay AID504832 (National Center for Advancing Translational Sciences (NCATS), 2011)
Out of some 310,000 compounds screened, about 18,000 (5.8%) were called active. Not shown: some 22% with an inconclusive outcome. This excerpt belongs to a sample that is enriched for actives. Unmarked numbers belong to inactive results. The call rests on the fitted dose curve; in most records, active means well fitted inhibition curve with a large enough effect; inconclusive means small, poorly fitted or top-dose-only effect, or another doubt; inactive means no such curve, though single readings can be large or run the other way.

Experiment: Primary qHTS for delayed death inhibitors of the malarial parasite plastid, 48 hour incubation
Details: P. falciparum luciferase growth in erythrocytes; series mostly up to 28.7 µM; activity change, negative = inhibition: at the top concentration
Summary of the method: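 In quantitative HTS format, infected erythrocytes bearing luciferase-reporter parasites were treated for a single generation at 37 C. Luminescence after adding detection reagent served as the growth measure.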
On the % scale 0 is the no-effect control and ±100 the full control effect; potency means the concentration at half of the fitted maximal effect.

| SMILES | activity change, negative = inhibition | Potency |
| --- | --- | --- |
| O=C(Nn1cnnc1)c1cc(Cl)ccc1Cl | 2.15% |  |
| COc1ccc2[nH]c(=O)c(C3c4cc(OC)c(OC)cc4CCN3C(=O)c3ccco3)cc2c1 (stereo not given) |  | 13.1 µM (active) |
| C/C(=N\N(C)C)c1ccc(OCCOc2ccc([N+](=O)[O-])cc2)cc1 | 16.6% |  |
| COC(=O)c1ccc(NS(=O)(=O)c2cc3c4c(c2)C(C)C(=O)N4CCC3)cc1 (stereo not given) | 3.26% |  |
| CC(C)Oc1ccc(CCc2nnc(SCC(=O)O)n2-c2ccccc2)cc1 | 1.18% [at 5.75 µM] |  |
| COc1ccc(NC(=O)CN2CCN(S(=O)(=O)c3ccc(F)cc3)CC2)cc1Cl | -13.7% |  |
| O=S(=O)(NCCS(=O)(=O)N1CCN(c2ccccc2)CC1)c1ccc(F)cc1 | -19.3% |  |
| CCOC(=O)c1c(CN(C)C)n(-c2ccccc2)c2cc(Br)c(O)cc12 |  | 1.17 µM (active) |
| O=C(Cc1ccc(Cl)cc1)NC(=S)Nc1ccccc1O | 7.57% |  |
| Cc1sc2ncn(CC(=O)NCCN(C)C)c(=O)c2c1S(=O)(=O)N1CCC(C)CC1 | 4.82% |  |
| CCN(CC)C(=O)CC(c1ccc2c(c1)OCO2)c1c(OC)cc(OC)c2c(-c3ccccc3)cc(=O)oc12 (stereo not given) |  | 11.7 µM (active) |
| O=C1CCCC2=C1C(c1ccccc1)n1c(s/c(=C/c3cccc(F)c3)c1=O)=N2 (stereo not given) | 3.37% |  |
| COc1ccc(NC(=S)NCCN2CCC(C)CC2)cc1 | 17.2% [at 5.75 µM] |  |
| CN(C)CCn1c2c(c(SCC(=O)NCc3ccccc3)nc1=O)CCC2 | 2.52% |  |
| CCOc1ccc(NC(=S)N2CCC(NC(=O)c3ccccc3)CC2)cc1 | 25.8% |  |
| CC(NC(=O)CSc1nc2c(cc1C#N)CN(C)CC2)c1ccccc1 (stereo not given) |  | 10.4 µM (active) |
| COc1ccc(Sc2nc(-c3ccccc3)ncc2OC)cc1 | 60.4% |  |
| COc1ccc(-c2csc(NC(=O)CCCc3cccs3)n2)cc1 | 5.99% |  |
| O=C(Nc1cccc(C(F)(F)F)c1)c1cnccn1 | 33.4% |  |
| CCOC(=O)c1c(C)[nH]c(C)c1S(=O)(=O)N(C)CC(=O)Nc1ccccc1C | -4.45% |  |
| O=[N+]([O-])c1ccc(S(=O)(=O)Nc2cccc(-c3ccc(N4CCCC4)nn3)c2)cc1 | 17.3% |  |
| CCOc1ccc(S(=O)(=O)N2CCN=C2Cc2ccccc2)cc1C | 3.8% |  |
| COc1cc(/C=N/NC(=O)CNC(=O)c2ccncc2)ccc1OC(C)=O | 28.7% |  |
| Cc1nn(-c2ccccc2)c2sc(C(=O)N(Cc3ccco3)C(C)C(=O)NC(C)(C)C)cc12 (stereo not given) |  | 11.7 µM (active) |
| CC1=C(C(N)=O)C(c2ccc(Br)cc2)n2ncnc2N1 (stereo not given) | 5.11% [at 0.00184 µM] |  |
| FC(F)(F)Oc1ccc(NC(=S)NCc2ccccc2)cc1 | 16.6% |  |
| O=c1c2ccccc2ccc2ccc(P(=O)(O)O)cc12 | 25.5% |  |
| O=C(COc1cccc2ccccc12)Nc1cc(S(=O)(=O)N2CCOCC2)ccc1N1CCOCC1 |  | 11.7 µM (active) |

| SMILES | activity change, negative = inhibition | Potency |
| --- | --- | --- |
| CN(CC(=O)Nc1ccc(F)c(F)c1F)C(=O)Cn1cnc2c1c(=O)n(C)c(=O)n2C | 4.25% |  |
| CCN(CC)S(=O)(=O)c1ccc(N2CC(C(=O)NCc3cccnc3)CC2=O)cc1 (stereo not given) | -16.4% |  |
| COc1cccc(CNS(=O)(=O)c2ccc3c(c2)CC(C)N3C(C)=O)c1 (stereo not given) | 19.4% |  |
| COc1ccccc1C(=O)COC(=O)CSCC(=O)Nc1cc(C)on1 | 37.2% |  |
| COc1ccc(N2CCN(C(c3cc4ccc(C)cc4[nH]c3=O)c3nnnn3C3CCCC3)CC2)cc1 (stereo not given) |  | 1.85 µM (active) |
| N=c1n(CCc2ccccc2)c2ccccc2n1Cc1ccccc1F |  | 9.28 µM (active) |
| COC(=O)c1ccc(N2CCOCC2)c(NC(=O)c2ccc(Br)o2)c1 | 2.02% |  |
| Cc1nnc(SCC(=O)NCc2ccccc2)s1 | -5.4% |  |
| Cc1nc(COc2cc3oc(=O)cc(C)c3cc2Cl)cs1 | 56.1% |  |
| Cc1ccc2nc(N3CCN(C(=O)c4ccco4)CC3)sc2c1 | 41% |  |
| COc1ccc(NC(=S)NCCNC(C)=O)cc1 | 6.26% |  |
| Cc1ccc(NS(=O)(=O)c2cc3c(cc2C)NC(=O)CO3)cc1 | -9.35% |  |
| Nc1ccccc1Sc1ccc(C(F)(F)F)cc1[N+](=O)[O-] | 27.9% |  |
| COc1ccc(CCNC2=C(Cl)C(=O)N(Cc3ccccc3)C2=O)cc1OC |  | 11.7 µM (active) |
| COc1ccc(NC(=O)CN(C)C(=O)c2ccc(COc3ccccc3)o2)cc1 | 3.34% |  |
| CCNC(=O)CN(c1ccc(C)cc1)S(=O)(=O)c1ccc(SC)cc1 | -15.6% |  |
| c1ccc2c(c1)CSc1sccc1C2=C1CCNCC1 |  | 11.7 µM (active) |
| C=CCN1CN(S(=O)(=O)c2ccc(OC)cc2)c2nc3ccccc3nc21 | -20.2% |  |
| O=C(NC(Cc1ccccc1)C(=O)O)/C(=C\c1ccccc1)NC(=O)c1ccco1 (stereo not given) | 33.1% |  |
| CC(=O)NCc1ccc(-c2csc(NC(=O)CCCc3nc4ccccc4c(=O)[nH]3)n2)cc1 |  | 9.28 µM (active) |
| Cc1c(NS(=O)(=O)c2cc(C(=O)NCCc3ccc(F)cc3)cc(Cl)c2Cl)c(=O)n(-c2ccccc2)n1C | -17% |  |
| O=C(COC(=O)CNS(=O)(=O)c1ccc(F)c(F)c1F)NC1CCCC1 | 28.8% |  |
| O=C(Cc1ccccc1)Nc1cccc(NC(=O)c2ccccc2)c1 | 312% |  |
| CN(c1ccccc1)S(=O)(=O)c1cccc(NC(=O)Cc2ccc(Cl)cc2)c1 |  | 11.7 µM (active) |
| COc1cccc(CNC(=O)c2cccnc2Sc2ccc(Cl)cc2)c1 | -4.1% |  |
| COc1ccc(C2CC(c3ccc([N+](=O)[O-])cc3)=NN2C(C)=O)cc1 (stereo not given) | 37.5% |  |
| CN(CC(=O)Nc1ccccc1Cl)C(=O)c1ccccc1SCC(=O)N1CCCC1 | 11.3% |  |
